Screen size: about 330,000 compounds; about 1,900 (0.58%) were called active. Not shown: some 4% with an inconclusive outcome. Only a sample is shown. Potency and affinity values are given separately. A number with no mark means an inactive call. Rule as the data show it: inconclusive = inhibition above about 70% without an active follow-up result; inactive = below that.

This test can be described thus: M. tuberculosis growth inhibition, HTS (AID 449762).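 Also: bacterial growth assessed after seven days of incubation.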 Particulars: M. tuberculosis H37Rv growth inhibition, 7H9 media; at 25 µM; hits give high values.
Broadly, the inhibition is the drop in the measured response relative to a control, in per cent. Consider `CC(=O)N(CC1CCCO1)c1nnc(-c2cnccn2)s1` (stereo not drawn), for which the inhibition is -7.32%.
Consider `CCOC(=O)C[N+](C)(C)CCOC1CC2CCC1(C)C2(C)C` (stereo not drawn), for which the inhibition is 0.01%.
The value for `CCCOC(=O)C[N+](C)(C)CCOC1CC2CCC1(C)C2(C)C` (stereo not drawn) was -2.27%; that for `CCN(CC)c1ccc(C=NCCNS(=O)(=O)c2ccc(C)cc2)cc1` was -5.21%; that for `CCOc1cc(/C=N/Nc2nc3ccccc3[nH]2)cc(Br)c1OCC(=O)N(C)C` was 54.1%.
The value for `CCOc1cc(/C=C2\COc3ccccc3C2=O)ccc1OCC(=O)N(C)C` was 36.2%.
Then `Nn1c(SCC(=O)Nc2ccccc2)nnc1C1CCCCC1`, with -4.13%; and `CCO[C@H]1OC(C(=O)NC2CC2)=C[C@@H](c2csc3ccccc23)[C@@H]1CCCO`, with 2.79%.
`O=C(CC1C(=O)NCCN1Cc1c(F)cccc1Cl)NC1CCCC1` (stereo not drawn): the inhibition is -8.1%.
`O=[N+]([O-])c1cc(Cl)ccc1N1CCN(c2cccc(C(F)(F)F)c2)CC1`: the inhibition is 12%.
The value for `CN(C)CCCN(C(=O)c1ccc(S(=O)(=O)N2CCc3ccccc32)cc1)c1nc2ccc(Cl)cc2s1` was 6.05%; that for `CN(C)CCCN(C(=O)c1ccc(S(=O)(=O)N2CCc3ccccc32)cc1)c1nc2ccc(F)cc2s1` was 2.5%; that for `COc1ccccc1NC(=S)N(Cc1ccc(C(=O)O)cc1)Cc1ccc(OC)c(OC)c1` was 1.31%.
On to `O=C(NCc1n[nH]c(=S)n1-c1ccc(F)cc1)c1ccc(S(=O)(=O)N2CCCCC2)cc1`, for which the inhibition was 0.39%.
Then `Cc1ccc(CNC(=O)c2ccc(Cn3cc(-c4ccc(C)cc4)nc3-c3ccncc3)cc2)cc1`, with 8.49%.
Then `CCCNC(=O)c1ccc(Cn2cc(-c3ccc(OC)cc3)nc2C(C)N)cc1` (stereo not drawn), with -9.06%; and `O=C(NCCc1ccccc1Cl)C1CCC(=O)N(C2CCCCCC2)C1` (stereo not drawn), with 4.37%.
The value for `COc1cc(OC)cc(C(=O)NCCSC2CCCCC2)c1` was 1.7%.
On to `C=CCc1ccccc1OCC(O)CN1CCN(c2ccc(C)cc2)CC1` (stereo not drawn), for which the inhibition was 8.24%.
Then `O=C(c1cc2ccccc2[nH]1)N(Cc1cccnc1)CC1CCCN(C2CCCCC2)C1` (stereo not drawn), with 58%; and `COC(=O)c1ccccc1C(=O)N(Cc1cccnc1)CC1CCCN(C2CCCCC2)C1` (stereo not drawn), with 2.83%; and `CCN(C(=O)c1ccccc1F)c1nc(-c2ccc(OC)cc2)cs1`, with 5.39%.
Then `CCOC(=O)CCc1c(C)c2ccc(OCC(=O)OC(C)C)cc2oc1=O`, with 26.9%; and `CCc1c(C)c2ccc(OCC(N)=O)cc2oc1=O`, with 4.28%.
The value for `CCN(CC)CCCNc1nc2ccccc2c2nc(-c3ccncc3)nn12` was -0.63%; that for `COCCCNc1nc2cc(OC)c(OC)cc2c2nc(-c3ccccc3)nn12` was 13%; that for `CCCCCCCCCCCC(=O)N1CC(=O)NC(=O)C1` was -0.85%.
Turning to `CC(C)CCN1CC(=O)N2[C@@H](Cc3c([nH]c4ccccc34)C2(C)C)C1=O`, the inhibition was 1.66%.
Then `c1ccc(Oc2nc(-c3cccnc3)nc3ccccc23)cc1`, with 13.2%; and `Cc1ccc(Oc2nc(-c3cccnc3)nc3ccccc23)c([N+](=O)[O-])n1`, with 3.26%.
For the compound `Cc1cc(=O)oc2cc(OCC(=O)N3CCN(C(C)c4ccccc4)CC3)c(Cl)cc12` (stereo not drawn), the inhibition is -5.58%.
The value for `CCC(C)N1CCN(C(=O)Cc2ccccc2)CC1` (stereo not drawn) was 4.3%; that for `Cc1ccc(NC(=O)CN(C)C(=O)c2cccc(S(=O)(=O)NCc3ccccc3)c2)cc1` was 2.27%.
Then `CCOc1ccc(CCNC(=O)c2ccc(CS(=O)Cc3ccc(Cl)cc3)o2)cc1` (stereo not drawn), with -1.24%; and `O=C(NCCc1ccccc1)c1ccc(CS(=O)Cc2ccc(Cl)cc2)o1` (stereo not drawn), with 3.87%; and `CCCn1c(N)cc(=O)n(CCC)c1=O`, with 8.69%.
Then `Clc1ccccc1CN1CCN(c2ccccc2Cl)CC1`, with -2.43%; and `Clc1cccc(-c2cc3nc4c(c(N5CCOCC5)n3n2)CCCC4)c1`, with 58.9%; and `COc1cccc(-c2cc3nc4c(c(N5CCC6(CC5)OCCO6)n3n2)CCCC4)c1`, with 12.8%.
Turning to `CN(C)CCCNc1c2c(nc3cc(-c4cccc(F)c4)nn13)CCC2`, the inhibition is 1.49%.
Then `c1coc(CNc2c3c(nc4ncnn24)CCCC3)c1`, with -6.82%.
Regarding `C(=NCCCN1CCOCC1)c1ccc2c(c1)OCO2`, the inhibition was -12.4%.
`COc1cc(NC(=O)C23CC4CC(C2)CC(n2nnc(C)n2)(C4)C3)c(OC)cc1Cl`: the inhibition was 2.98%.
The value for `CCC(C)(C)n1nnnc1C(c1cc2cc(OC)ccc2[nH]c1=O)N1CCc2ccccc21` (stereo not drawn) was 64.6%.
Then `COc1cc2cc(C(c3nnnn3C3CCCC3)N3CCc4ccccc43)c(=O)[nH]c2cc1OC` (stereo not drawn), with 0.64%.
Then `COc1ccc(CN2CCCC(C(=O)c3ccc(Cl)cc3)C2)cc1Cn1cccn1` (stereo not drawn), with -5.07%.
`COc1ccc(CN2CCCC(C(=O)c3cccc(OC(C)C)c3)C2)cc1Cn1cccn1` (stereo not drawn): the inhibition was -6.67%.
The value for `COC12C(COC(N)=O)C3=C(C(=O)C(C)=C(N)C3=O)N1CC1C2N1C` (stereo not drawn) was 100%; that for `CCCNC1=C(C)C(=O)C2=C(C1=O)C(COC(N)=O)[C@]1(OC)C3NC3CN21` (stereo partly drawn) was -1.51%; that for `CC(=O)N1CCN(c2ccc(NC(=S)NC(=O)/C=C/c3ccccc3)cc2)CC1` was 1.44%.
Then `CCOC(=O)c1ccccc1N=Cc1c(O)c2ccccc2oc1=O`, with 5.1%.
For the compound `CCOC(=O)c1ccc(N=Cc2nc(-c3ccccc3)oc2OC(C)=O)cc1`, the inhibition is 39.2%.
The value for `COC(=O)c1cc(N=Cc2c(O)c3ccccc3oc2=O)cc(C(=O)OC)c1` was -16.3%.
Consider `Cn1c(/C=N/O)nc2ccccc21`, for which the inhibition is -1.93%.
Then `COc1ccc(C(O)c2ncc(C(F)(F)F)cc2Cl)cc1` (stereo not drawn), with 12.8%; and `Cc1cc(C(=O)N/N=C2\CC(=O)CC(C)(C)C2)c2ccccc2n1`, with 5.98%; and `COCCn1c(NCc2ccc(C)cc2)nc2c1c(=O)[nH]c(=O)n2C`, with 2.2%.
On to `COc1cccc(NC(=O)C2CCCO2)c1` (stereo not drawn), for which the inhibition is 0.33%.

(Values after PubChem BioAssay AID449762 (Southern Research Specialized Biocontainment Screening …, 2010).)
